Rev-erbA mod – modulates human Rev-erb alpha binding to DNA; P20393; 370,000 tested, 0.79% active; Rev-erbα–FITC-DNA binding, fluorescence polarization, 90 min; AID 1259318; activity, % at 10 µM;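 active = activity above about 14%, limit read from the data; passing the limit was not always enough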
PG9 binder – small molecules binding HIV-1 gp120 antibody PG9; TR-FRET gp120-PG9 antibody binding; inhibition, % at 6.7 µM; 360,000 tested, 0.43% active; in the data active = inhibition above about 8.5%
PKA-R2B act – activators of human PKA-R2B complex. P22694+P31323. PKA-R2B holoenzyme dissociation, Cy5-IP20 fluorescence polarization; R2B truncated from residue 108, S112A mutant; 0% DMSO only, 100% 113 µM cGMP. activation, % at 11.4 µM. 340,000 tested, 0.079% active. AID 504700;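 active = activation above a cutoff set at the mean over all compounds plus 3 SD, cut at about 18% in these data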;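 note: higher means more holoenzyme dissociation and a rise in polarization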
Target sequence (P31323 whole entry, looked up, other chains not shown, the tested form may be a part): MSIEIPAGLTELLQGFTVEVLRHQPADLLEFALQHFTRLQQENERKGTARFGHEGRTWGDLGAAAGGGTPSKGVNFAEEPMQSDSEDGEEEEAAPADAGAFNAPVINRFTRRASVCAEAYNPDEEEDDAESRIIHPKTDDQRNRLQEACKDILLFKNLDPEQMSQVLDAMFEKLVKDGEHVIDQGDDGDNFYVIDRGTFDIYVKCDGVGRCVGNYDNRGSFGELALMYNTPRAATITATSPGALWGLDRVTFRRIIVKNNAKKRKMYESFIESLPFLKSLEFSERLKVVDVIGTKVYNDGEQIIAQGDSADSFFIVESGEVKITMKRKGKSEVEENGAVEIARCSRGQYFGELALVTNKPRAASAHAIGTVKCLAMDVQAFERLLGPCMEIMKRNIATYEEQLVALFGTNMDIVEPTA
PKA-R1A activ – PKA-R1A complex activation; P00514+P68181; PKA-R1A dissociation, Cy5-IP20 fluorescence polarization; scaled: DMSO 0%, 113 µM cGMP 100%; activation, % at 11.4 µM; 340,000 tested, 0.083% active; AID 504707;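 active = percent activation above the mean of all tested compounds plus 3 SD, cut at about 19% in these data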;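 note: higher means more PKAc released from R1A so a rise in polarization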
PG9 bind confirm – PG9 antibody binding, confirmed; TR-FRET PG9 antibody binding, biochemical; shares compounds with PG9 binder; 1,500 tested, 90% active; inhibition, % at 6.7 µM; AID 651571; in the data active = inhibition above about 9%
PGV04 Ab binding – counter-screen for PG9 binders: binding control antibody PGV04; shares compounds with PG9 binder; TR-FRET PGV04 antibody-gp120 binding, biochemical; inhibition, % at 6.7 µM; 1,500 tested, 95% active; AID 651604; in the data active = inhibition above about 9.5%
PG9 bind DR – small molecules binding HIV-1 gp120 antibody PG9; shares compounds with PG9 binder; TR-FRET PG9 antibody-gp120 binding inhibition; IC50, µM; 95 tested, under 10 active; AID 651848; in the data active = IC50 below about 10 µM
PGV04 DR counter – counter-screen for PG9 binders: binding to control antibody PGV04 | shares compounds with PG9 binder | 95 tested, 20% active | TR-FRET binding to control antibody PGV04 | IC50, µM | AID 651937
PG126 DR counter – binds control antibody PG126 in PG9 counter-screen | 95 tested, 20% active | TR-FRET binding to antibody PG126, counterscreen | IC50, µM | shares compounds with PG9 binder
Of the large screens only hits and unclear results are named; the others gave an inactive call (follow-up assays come after a bar, where shown). This is a sample that favours compounds with a hit; in the whole collection about 1.2% have one here. Cut-off read from the data, not from the text of the source, unless noted: active = IC50 below about 9 µM; inactive = the rest.

O=C(O)c1cnn(-c2nc(-c3ccc(Br)cc3)cs2)c1C(F)(F)F	PG9 binder 9.6 | PG9 bind confirm 13 | PGV04 Ab binding 23
CC(=O)c1ccc(NC(=O)COc2ccccc2C(=O)Nc2ccc(C)cn2)cc1	PG9 binder 26 | PG9 bind confirm 28 | PGV04 Ab binding 42
COc1ccc(OC)c(C(C(=O)NC2CCCCC2)N(C(=O)c2snc(C(N)=O)c2N)c2ccccc2OC)c1 (stereo not given)	PG9 binder 36 | PG9 bind confirm 36 | PGV04 Ab binding 60
Cc1ccc(NC(=O)COC(=O)c2cc(Cl)ccc2Cl)c(Br)c1	PG9 binder 22 | PG9 bind confirm 31 | PGV04 Ab binding 40
Cc1nn(C)c(C)c1NC(=O)CSc1nc(C2CC2)nc2c1cnn2-c1ccccc1	PG9 binder 13.1 | PG9 bind confirm 43.2 | PGV04 Ab binding 73.8
CS(=O)(=O)c1ccc2nc(NC(=O)CCS(=O)(=O)c3ccccc3)sc2c1	none
CCc1ccc(Oc2c(Cl)cnn(-c3ccc(C)cc3)c2=O)cc1	none (no result: PG9 binder, PKA-R2B act, PKA-R1A activ)
O=C(OCc1ccccc1)[C@H](Cc1ccccc1)NC(=O)[C@@H]1CC=C[C@@H]2CCN(CCc3ccccc3)C(=O)[C@@H]21	none (no result: PG9 binder, PKA-R2B act, PKA-R1A activ)
COCCN1CCC(CO)C1 (stereo not given)	PG9 binder 10 | PG9 bind confirm inactive | PGV04 Ab binding 11
COc1cccc(-c2ccc(CC[C@H]3O[C@H]4CC[C@@H](CO)O[C@H]4C[C@H]3NS(C)(=O)=O)cc2)c1	none (no result: PG9 binder, PKA-R2B act, PKA-R1A activ)
O=C(Nc1ccc(Cl)cc1)C1CCCN1S(=O)(=O)c1cccnc1 (stereo not given)	none (no result: PG9 binder, PKA-R2B act, PKA-R1A activ)
Cn1c(C(=O)OCC(=O)NCc2cccs2)cc2sccc21	PG9 binder 9.6 | PG9 bind confirm 16.8 | PGV04 Ab binding 26.6
CCOC(=O)[C@]12CCCCC/C=C\1N(CCc1ccc(Cl)cc1)C(=O)[C@H]2CC(=O)N1CCSCC1	none (no result: PG9 binder, PKA-R2B act, PKA-R1A activ)
O=C(c1ccc2ccccc2c1)c1cccc(F)c1C(=O)O	PG9 binder 12.6 | PG9 bind confirm 11.8 | PGV04 Ab binding 17.3
N#Cc1c(-c2ccco2)nc(SCC(=O)Nc2cccc(Cl)c2)[nH]c1=O	PG9 binder 15.3 | PG9 bind confirm 28.3 | PGV04 Ab binding 31.8
O=C(Nc1nc(-c2ccc(F)cc2)cs1)C1CCN(C(=O)c2ccc(F)cc2)CC1	none
CC(=O)Nc1ccc(Br)c2ccccc12	PG9 binder 11 | PG9 bind confirm 22 | PGV04 Ab binding 23
CCCN(CC1CC1)c1c2c(nc3ncnn13)CCCC2	none (no result: PG9 binder, PKA-R2B act, PKA-R1A activ)
CN(C)Cc1cn(-c2cccc(-c3noc4c3C(=O)N(CC(=O)N3CCOCC3)CC4)c2)nn1	none (no result: PG9 binder, PKA-R2B act, PKA-R1A activ)
CC(=O)Nc1ccc(C(=O)N2c3ccccc3N=C(c3ccc4c(c3)OCO4)C2C(=O)NCc2ccccc2)cc1 (stereo not given)	none (no result: PKA-R2B act, PKA-R1A activ)
O=C(Cn1nnc(-c2ccccc2Cl)n1)NCc1ccc2c(c1)OCO2	PG9 binder 10 | PG9 bind confirm 11 | PGV04 Ab binding 14
Nc1nc(-c2ccc(Cl)cc2)nnc1-c1ccc(Br)cc1	PG9 binder 12.7 | PG9 bind confirm 16.0 | PGV04 Ab binding 58.4
O=C(O)CCSc1ccc2ccccc2n1	PG9 binder 18 | PG9 bind confirm 19 | PGV04 Ab binding 20
O=S1(=O)c2ccc(N3CCN(Cc4ccccc4F)CC3)cc2Oc2ccccc2CN1Cc1cn(Cc2ccc(F)cc2)nn1	none (no result: PG9 binder, PKA-R2B act, PKA-R1A activ)
COC(=O)Nc1nc2ccc(SC(C)C)cc2[nH]1	none
O=C(C1=C(O)C(=O)N(Cc2cccnc2)C1c1cccc(Oc2ccccc2)c1)c1ccco1 (stereo not given)	PG9 binder 13 | PG9 bind confirm 19 | PGV04 Ab binding 28
